Test results: PubChem BioAssay (Tox21)
Values without a mark were called inactive. Results filed as inconclusive are left out. A call without a number means that no potency is given here. Active and inactive are the calls of the source. Unless noted, the call rests on the fitted dose curve.

Experiments:
[1] = Nuclear factor erythroid 2-related factor 2/antioxidant responsive element (Nrf2/ARE) small molecule agonists: qHTS cell viability counter screen in human keratinocytes (AID 1919968; active means well fitted curve in the direction sought with a large enough effect in the repeat runs; an effect the other way counts as inactive or inconclusive; further: nearly all actives have a fitted effect of over 55% in size)
Method in brief: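 Cytotoxicity was multiplexed with the Nrf2/ARE luciferase assay in the same wells. Stably transfected HaCaT keratinocytes were treated with test compounds for 23 h at 37 C. Cell viability was then measured by CellTiter-Fluor fluorescence.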

[2] = Nuclear factor erythroid 2-related factor 2/antioxidant responsive element (Nrf2/ARE) small molecule agonists: luciferase reporter gene qHTS assay in human keratinocytes (AID 1919969); further: nearly all actives have a fitted effect of over 35% in size
[3] = target: Gonadotropin-releasing hormone receptor (Homo sapiens) (UniProt P30968); test: Human gonadotropin-releasing hormone receptor (GnRHR) small molecule agonists, calcium flux assay in GnRHR-HEK293 cells (AID 1920063); further: nearly all actives have a fitted effect of over 35% in size
Sequence of Gonadotropin-releasing hormone receptor (Homo sapiens) (P30968 whole entry, looked up): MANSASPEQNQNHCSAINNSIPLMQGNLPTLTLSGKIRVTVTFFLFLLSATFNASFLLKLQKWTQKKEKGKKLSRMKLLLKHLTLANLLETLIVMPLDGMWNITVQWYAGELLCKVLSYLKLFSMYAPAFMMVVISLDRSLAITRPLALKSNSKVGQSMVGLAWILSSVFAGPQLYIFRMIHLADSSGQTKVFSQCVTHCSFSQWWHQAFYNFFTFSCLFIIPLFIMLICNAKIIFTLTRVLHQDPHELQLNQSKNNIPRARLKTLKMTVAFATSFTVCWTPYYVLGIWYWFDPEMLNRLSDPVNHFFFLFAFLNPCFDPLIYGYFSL
Method in brief: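 Agonist activity was measured as intracellular calcium flux in HEK293 cells engineered to stably express human GnRHR. After dye loading for 1 hour at 37 C, compounds in DMSO were added and fluorescence was followed for 3 minutes.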

[4] = target: KiSS-1 receptor (Homo sapiens) (UniProt Q969F8); test: Human kisspeptin (KISS1R) small molecule agonists, calcium flux assay in KISS1R-HEK293 cells (AID 1920064; active means well fitted curve in the direction sought with a large enough effect in the repeat runs; an effect the other way counts as inactive or inconclusive)
Sequence of KiSS-1 receptor (Homo sapiens) (Q969F8 whole entry, looked up): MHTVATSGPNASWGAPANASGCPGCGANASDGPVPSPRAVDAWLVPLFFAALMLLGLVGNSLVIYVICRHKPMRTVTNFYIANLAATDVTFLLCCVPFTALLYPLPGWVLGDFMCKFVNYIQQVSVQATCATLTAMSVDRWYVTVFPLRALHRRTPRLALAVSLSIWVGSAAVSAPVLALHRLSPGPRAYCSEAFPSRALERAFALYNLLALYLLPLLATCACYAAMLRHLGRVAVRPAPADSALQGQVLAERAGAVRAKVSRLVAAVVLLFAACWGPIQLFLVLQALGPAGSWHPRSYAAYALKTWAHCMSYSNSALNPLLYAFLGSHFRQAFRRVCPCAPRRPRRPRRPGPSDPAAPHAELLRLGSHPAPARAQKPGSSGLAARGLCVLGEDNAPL
Method in brief: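 Agonist activity is monitored as intracellular calcium rise in engineered HEK293 cells carrying human KISS1R. Cells are dye-loaded for 1 h at 37 C before compound addition, and fluorescence is recorded for 3 min.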

[5] = G protein-coupled receptor (GPCR) small molecule agonists, calcium flux assay: HEK293 wild type cell line counter screen (AID 1920065)
Method in brief: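 Seed cells, incubate 18 h (37 C, 5% CO2); add calcium dye, 1 h at 37 C; pin-transfer compounds, ATP control or DMSO; read fluorescence 480/540 nm each second for 3 min.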

[6] = p53 small molecule agonists, cell-based qHTS assay with human liver microsomes: qHTS cell viability counter screen (AID 1963579); further: nearly all actives have a fitted effect of over 45% in size
Method in brief: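 p53RE-bla cells, 4,000/well, dosed 5 hours after plating, with human liver microsomes (0.5 mg/mL final) plus NADPH (0.5 mg/mL final), 16 hours at 37 C. Viability read as CellTiter-Glo luminescence after 30 min at room temperature.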

[7] = p53 small molecule agonists, cell-based qHTS assay with rat liver microsomes: qHTS cell viability counter screen (AID 1963580); further: nearly all actives have a fitted effect of over 45% in size
Method in brief: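 Counter screen for cytotoxicity under metabolic activation: rat liver microsomes and NADPH, 0.5 mg/mL final each, added with compounds to p53RE-bla HCT-116 cells; 16 h at 37 C, then ATP luminescence read.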

[8] = p53 small molecule agonists, cell-based qHTS assay: qHTS cell viability counter screen (AID 1963581); further: nearly all actives have a fitted effect of over 45% in size
Method in brief: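 Viability was counter-screened in parallel with the p53 agonist reporter by measuring intracellular ATP luminescence in the same HCT-116 p53RE-bla wells after 16 h compound treatment at 37 C.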

[9] = target: 5-hydroxytryptamine receptor 2A (Homo sapiens) (UniProt P28223); test: 5-hydroxytryptamine receptor 2A (HTR2A) small molecule antagonists, cell-based qHTS assay (AID 1963586); further: nearly all actives have a fitted effect of over 45% in size
Sequence of 5-hydroxytryptamine receptor 2A (Homo sapiens) (P28223 whole entry, looked up): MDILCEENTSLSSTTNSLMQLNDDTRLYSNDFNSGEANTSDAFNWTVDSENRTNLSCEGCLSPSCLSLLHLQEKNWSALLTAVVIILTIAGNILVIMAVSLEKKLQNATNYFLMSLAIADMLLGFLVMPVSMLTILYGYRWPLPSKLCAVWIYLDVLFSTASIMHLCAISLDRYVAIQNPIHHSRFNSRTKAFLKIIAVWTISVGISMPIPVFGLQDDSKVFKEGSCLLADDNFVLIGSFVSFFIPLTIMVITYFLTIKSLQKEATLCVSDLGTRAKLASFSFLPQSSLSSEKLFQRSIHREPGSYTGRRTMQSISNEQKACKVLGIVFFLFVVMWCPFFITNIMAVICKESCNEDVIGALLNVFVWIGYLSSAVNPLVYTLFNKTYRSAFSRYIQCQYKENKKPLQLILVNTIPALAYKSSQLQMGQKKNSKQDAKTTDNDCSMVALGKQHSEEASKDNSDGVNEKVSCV
Method in brief: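 CHO cells stably expressing human HTR2A were plated for 18 h at 37 C, then loaded with calcium dye for 1 h. Compounds were preincubated 5 min at room temperature before DOI (4 nM solution) was added. Kinetic fluorescence was read for 3 min.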

[10] = target: 5-hydroxytryptamine receptor 2A (Homo sapiens) (UniProt P28223); test: 5-hydroxytryptamine receptor 2A (HTR2A) small molecule agonists, cell-based qHTS assay (AID 1963587); further: nearly all actives have a fitted effect of over 30% in size
Method in brief: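 HTR2A-CHO cells, plated 18 h at 37 C/5% CO2, dye-loaded 1 h at 37 C; compounds in DMSO added by pin tool (agonist mode). Intracellular calcium flux read as kinetic fluorescence on FDSS over 2 min at 1 s intervals.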

[11] = target: Muscarinic acetylcholine receptor M1 (Homo sapiens) (UniProt P11229); test: Cholinergic receptor muscarinic 1 (CHRM1) small molecule antagonists, cell-based qHTS assay (AID 1963588); further: nearly all actives have a fitted effect of over 40% in size; further: potency means the concentration at half of the fitted maximal effect
Sequence of Muscarinic acetylcholine receptor M1 (Homo sapiens) (P11229 whole entry, looked up): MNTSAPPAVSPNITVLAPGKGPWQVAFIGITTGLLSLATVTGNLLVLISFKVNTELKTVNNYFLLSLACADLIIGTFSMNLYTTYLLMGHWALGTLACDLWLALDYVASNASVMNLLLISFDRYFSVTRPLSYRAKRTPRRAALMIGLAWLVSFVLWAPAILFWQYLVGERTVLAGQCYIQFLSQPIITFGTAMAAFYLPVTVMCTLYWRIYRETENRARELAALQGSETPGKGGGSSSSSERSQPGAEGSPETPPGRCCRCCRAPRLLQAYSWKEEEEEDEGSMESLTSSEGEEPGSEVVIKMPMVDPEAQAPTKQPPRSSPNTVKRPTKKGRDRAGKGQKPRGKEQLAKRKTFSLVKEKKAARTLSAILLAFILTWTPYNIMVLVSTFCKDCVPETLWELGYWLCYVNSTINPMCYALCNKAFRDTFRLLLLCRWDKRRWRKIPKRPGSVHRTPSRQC
Method in brief: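 Compounds were tested at 15 concentrations in three independent runs. Dye-loaded CHRM1-CHO cells were exposed 5 min at room temperature before stimulation by acetylcholine added at 50nM. Intracellular calcium was read kinetically on FDSS for 3 min.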

[12] = target: Muscarinic acetylcholine receptor M1 (Homo sapiens) (UniProt P11229); test: Cholinergic receptor muscarinic 1 (CHRM1) small molecule agonists, cell-based qHTS assay (AID 1963589); further: nearly all actives have a fitted effect of over 35% in size
Method in brief: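 Cells were plated and incubated 18 h at 37 C/5% CO2, loaded with calcium dye for 1 h at 37 C, then treated with compounds in DMSO. Fluorescence was recorded kinetically at 1 sec intervals.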

[13] = cAMP Responsive Elements (CRE) small molecule agonists, cell-based qHTS assay (AID 1963590)
Method in brief: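 Cells carrying a CRE-driven beta-lactamase reporter (HEK 293T) are seeded, incubated overnight (18 h), and treated with test compounds for 3 h at 37 C; reporter activity is then detected with a FRET substrate after 2 h at room temperature.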

[14] = cAMP Responsive Elements (CRE) small molecule antagonists, cell-based qHTS assay (AID 1963591; active means well fitted inhibition curve with a large enough effect in the signal ratio in the repeat runs, not every such curve was filed as active; the % refers to the signal ratio)
Method in brief: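 Cells (CRE-bla HEK 293T, DMEM with 10% dialyzed FBS and 25 mM HEPES) are seeded and incubated 18 h. Compounds are added with NKH477 agonist at 0.25 uM final for 3 h, then FRET substrate for 2 h.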

[15] = target: Beta-2 adrenergic receptor (Homo sapiens) (UniProt P07550); test: Adrenergic beta2 receptor (ADRB2) small molecule antagonists, cell-based qHTS assay (AID 1963592); further: series mostly up to about 92 µM; nearly all actives have a fitted effect of over 50% in size
Sequence of Beta-2 adrenergic receptor (Homo sapiens) (P07550 whole entry, looked up): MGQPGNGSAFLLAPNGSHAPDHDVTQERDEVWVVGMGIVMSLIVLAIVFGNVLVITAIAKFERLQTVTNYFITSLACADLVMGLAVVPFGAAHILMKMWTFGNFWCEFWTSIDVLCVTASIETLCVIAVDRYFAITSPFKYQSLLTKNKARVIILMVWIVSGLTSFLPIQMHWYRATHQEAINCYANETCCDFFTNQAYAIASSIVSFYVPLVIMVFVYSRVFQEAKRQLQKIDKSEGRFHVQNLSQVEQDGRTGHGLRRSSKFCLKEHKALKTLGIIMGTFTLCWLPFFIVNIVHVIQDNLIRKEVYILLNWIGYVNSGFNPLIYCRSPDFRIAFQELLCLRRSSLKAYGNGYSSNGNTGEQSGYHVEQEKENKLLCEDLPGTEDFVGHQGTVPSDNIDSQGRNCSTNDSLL
Method in brief: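 Assay format: CHO-ADRB2 cells, 18-20hr seeding at 37C/5% CO2, then compound plus 1nM isoproterenol agonist mix for 0.5hr RT. Homogeneous time-resolved fluorescence cAMP detection after 1hr, expressed as 665/615 nm ratio.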

[16] = target: D(2) dopamine receptor (Homo sapiens) (UniProt P14416); test: Dopamine D2 receptor (DRD2) small molecule agonists, cell-based qHTS assay (AID 1963594); further: nearly all actives have a fitted effect of over 35% in size
Sequence of D(2) dopamine receptor (Homo sapiens) (P14416 whole entry, looked up): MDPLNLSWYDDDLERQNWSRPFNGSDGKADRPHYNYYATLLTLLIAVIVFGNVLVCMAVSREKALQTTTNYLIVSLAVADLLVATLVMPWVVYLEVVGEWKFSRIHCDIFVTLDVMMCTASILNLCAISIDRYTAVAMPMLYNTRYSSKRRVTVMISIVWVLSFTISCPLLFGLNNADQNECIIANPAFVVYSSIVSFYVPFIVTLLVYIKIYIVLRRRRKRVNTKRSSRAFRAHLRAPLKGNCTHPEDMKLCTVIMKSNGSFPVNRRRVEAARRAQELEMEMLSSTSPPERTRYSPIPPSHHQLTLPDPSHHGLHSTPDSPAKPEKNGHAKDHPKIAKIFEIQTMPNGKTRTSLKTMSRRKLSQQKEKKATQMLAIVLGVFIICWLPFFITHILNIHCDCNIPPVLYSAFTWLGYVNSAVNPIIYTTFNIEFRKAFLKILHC
Method in brief: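 HEK293 cells stably expressing DRD2 were cultured 24 h at 37 C, then given Ro20-1724 (0.1 mM final) and compounds for 10 min at room temperature. NKH477 (200nM) was then added for 30 min. cAMP was read by HTRF.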

[17] = target: D(2) dopamine receptor (Homo sapiens) (UniProt P14416); test: Dopamine D2 receptor (DRD2) small molecule antagonists, cell-based qHTS assay (AID 1963595; active means well fitted inhibition curve with a large enough effect in the signal ratio in the repeat runs, with a control signal flat; the % refers to the signal ratio)
Method in brief: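 Antagonist mode in DRD2-HEK293 cells: after compound addition with 0.1 mM Ro20-1724, cells received quinpirole (12 nM) and NKH477 (200 nM) for 30 min at room temperature; HTRF cAMP read after 1 h detection.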

[18] = target: Beta-2 adrenergic receptor (Homo sapiens) (UniProt P07550); test: Adrenergic beta2 receptor (ADRB2) small molecule agonists, cell-based qHTS assay (AID 1963593);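 further: CHO cells stably overexpressing human ADRB2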
Method in brief: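 CHO cells stably over-expressing ADRB2 were plated overnight at 37C, then dosed with compounds plus a stimulation mix containing 100uM IBMX and 25uM Ro-20-1724 for 0.5hr at room temperature. cAMP was measured by HTRF competition, 1hr.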

## COc1cccc2sc(N)nc12
[1]
  Potency: inactive
[2]
  Potency: inactive
[3]
  Potency: inactive
[4]
  Potency: inactive
[5]
  Potency: inactive
[6]
  Potency: inactive
[7]
  Potency: inactive
[8]
  Potency: inactive
[9]
  Potency: inactive
[10]
  Potency: inactive
[11]
  Potency: inactive
[12]
  Potency: inactive
[13]
  Potency: inactive
[14]
  Potency: inactive
[15]
  Potency: inactive
[16]
  Potency: inactive
[17]
  Potency: inactive

## Cc1ccccc1OCC(=O)O
[1]
  Potency: inactive
[2]
  Potency: inactive
[3]
  Potency: inactive
[4]
  Potency: inactive
[5]
  Potency: inactive
[6]
  Potency: inactive
[7]
  Potency: inactive
[8]
  Potency: inactive
[9]
  Potency: inactive
[10]
  Potency: inactive
[11]
  Potency: inactive
[12]
  Potency: inactive
[13]
  Potency: inactive
[14]
  Potency: inactive
[15]
  Potency: inactive
[18]
  Potency: inactive
[17]
  Potency: inactive

## CCCC(=O)OCCC(C)CCC=C(C)C (centres undefined)
[1]
  Potency: inactive
[2]
  Potency: inactive
[3]
  Potency: inactive
[4]
  Potency: inactive
[5]
  Potency: inactive
[6]
  Potency: inactive
[7]
  Potency: inactive
[8]
  Potency: inactive
[9]
  Potency: inactive
[10]
  Potency: inactive
[11]
  Potency: inactive
[12]
  Potency: inactive
[13]
  Potency: inactive
[14]
  Potency: inactive
[15]
  Potency: inactive
[18]
  Potency: inactive
[17]
  Potency: inactive

## CCN(CC)C(=O)c1ccc(O)c(OC)c1
[1]
  Potency: inactive
[2]
  Potency: inactive
[3]
  Potency: inactive
[4]
  Potency: inactive
[5]
  Potency: inactive
[6]
  Potency: inactive
[7]
  Potency: inactive
[8]
  Potency: inactive
[9]
  Potency: inactive
[10]
  Potency: inactive
[11]
  Potency: inactive
[12]
  Potency: inactive
[13]
  Potency: inactive
[14]
  Potency: inactive
[15]
  Potency: inactive
[16]
  Potency: inactive

## CC(C)(C)CC(C)(C)N
[1]
  Potency: inactive
[2]
  Potency: inactive
[3]
  Potency: inactive
[4]
  Potency: inactive
[5]
  Potency: inactive
[6]
  Potency: inactive
[7]
  Potency: inactive
[8]
  Potency: inactive
[9]
  Potency: inactive
[10]
  Potency: inactive
[11]
  Potency: inactive
[12]
  Potency: inactive
[13]
  Potency: inactive
[14]
  Potency: inactive
[15]
  Potency: inactive
[16]
  Potency: inactive
[17]
  Potency: inactive

## C/C(C=O)=C\c1ccccc1
[1]
  Potency: inactive
[2]
  Potency: inactive
[3]
  Potency: inactive
[4]
  Potency: inactive
[5]
  Potency: inactive
[6]
  Potency: inactive
[7]
  Potency: inactive
[8]
  Potency: inactive
[9]
  Potency: inactive
[10]
  Potency: inactive
[11]
  Potency: inactive
[12]
  Potency: inactive
[13]
  Potency: inactive
[14]
  Potency: inactive
[15]
  Potency: inactive
[16]
  Potency: inactive
[17]
  Potency: inactive

## CN1C(C)(C)CC(O)CC1(C)C
[1]
  Potency: inactive
[2]
  Potency: inactive
[3]
  Potency: inactive
[4]
  Potency: inactive
[5]
  Potency: inactive
[6]
  Potency: inactive
[7]
  Potency: inactive
[8]
  Potency: inactive
[9]
  Potency: inactive
[10]
  Potency: inactive
[11]
  Potency: inactive
[12]
  Potency: inactive
[13]
  Potency: inactive
[14]
  Potency: inactive
[15]
  Potency: inactive
[16]
  Potency: inactive
[17]
  Potency: inactive

## OC(C#CCN1CCCC1)(c1ccccc1)c1ccccc1
[1]
  Potency: inactive
[2]
  Potency: inactive
[3]
  Potency: inactive
[4]
  Potency: inactive
[5]
  Potency: inactive
[6]
  Potency: inactive
[7]
  Potency: inactive
[8]
  Potency: inactive
[9]
  Potency: inactive
[10]
  Potency: inactive
[11]
  Potency: 6.5 nM (active)
[12]
  Potency: inactive
[13]
  Potency: inactive
[14]
  Potency: inactive
[15]
  Potency: inactive
[16]
  Potency: inactive
